The sample as a whole holds a higher share of hits than the screen did.
Pf apPOL inh: Pf-apPOL DNA polymerase inhibition; Recombinant Pf-apPOL, molecular beacon fluorescence, 1.5 h; inhibition, % at 10 µM; 210,000 compounds, 0.25% hits
mHTT CaM bind: disrupts binding of mutant huntingtin to calmodulin. P42858. AlphaScreen His-mHTT/GST-CaM binding, luminescence. inhibition, % at 15 µM. 190,000 compounds, 3.6% hits
Of the large screens only hits and unclear results are named; the others gave an inactive call; ! = a repeat was not active. Cut-off read from the data, not from the text of the source: active = inhibition above about 50%; inactive = the rest.

O=C(CCNc1ccc(F)c(Cl)c1)c1ccccc1	none
O=C(c1ccc(Sc2cccc(Cl)c2)c([N+](=O)[O-])c1)N1CCN(c2ccccn2)CC1	none
O=C(CC1(O)C(=O)N(Cc2ccccc2)c2ccccc21)c1ccc(Br)s1 (centres undefined)	mHTT CaM bind 52
Cc1cc(=O)[nH]c(SCc2cn3ccsc3n2)n1	none
Cc1ccccc1/C=C1/SC(=Nc2ccccc2)NC1=O	none
Cc1nc(Nc2ccc3c(c2)OCCO3)nc(Nc2ccc3c(c2)OCCO3)c1[N+](=O)[O-]	none (no result: Pf apPOL inh)
O=C(c1cccs1)N1CCN(c2cc(N3CCCC3)c(F)cc2[N+](=O)[O-])CC1	none
O=C(Cc1ccc(F)cc1)N1CCCC(c2ccnc(Nc3ccccc3)n2)C1 (centres undefined)	mHTT CaM bind 96.2
Cc1cccc(COC[C@H](CC(C)C)N2CCN(C(=O)c3ccc(C(C)(C)C)cc3)CCC2=O)c1	none
CC1Cn2cc(-c3ccc([N+](=O)[O-])cc3)nc2S1 (centres undefined)	Pf apPOL inh 51
CCOc1cccc(/C=C/c2ccc3cccc(O)c3n2)c1OC	none
CC(=O)N1CCN(c2nc3c(s2)CC(C(=O)Nc2ccccc2)CC3)CC1 (centres undefined)	none
CCOCCCNC(=O)N1CCCCCC1c1cccs1 (centres undefined)	none
COc1ccc(-c2ccc3nc(C(=O)NCc4cccnc4)cn3c2)cc1	mHTT CaM bind 59.0
CCCc1c(C(=O)O)nnn1-c1cccc(Cl)c1	none
Cc1ccc(C(=O)N2CCN(c3ccc(C(F)(F)F)cc3[N+](=O)[O-])CC2)cc1	none
CS(=O)(=O)N1N=C(c2c(-c3ccccc3)c3cc(Cl)ccc3[nH]c2=O)CC1c1ccccc1 (centres undefined)	mHTT CaM bind 67
O=C1C2=C(Nc3[nH]c(=O)[nH]c(=O)c3C2c2ccc(Cl)cc2)c2ccccc21 (centres undefined)	mHTT CaM bind 67!
COc1cc(C(=O)Oc2cc(C)c3c(c2)OC(=Cc2ccncc2)C3=O)cc(OC)c1OC	none
Cc1ccc(N=C2C(=O)Nc3cc(Br)c(C)cc32)cc1	mHTT CaM bind 55.0
Cc1ccc(C(=O)Nc2c3c(nn2-c2ccc(Cl)cc2)CSC3)cc1[N+](=O)[O-]	none
CCCCCCN1C[C@H](n2cc(COC(=O)c3ccccc3)nn2)[C@@H](O)C[C@@H]1c1ccc(Cl)cc1	none
COc1ccc(OC)c(CNc2sc3c(c2C(=O)Nc2ccccc2OC)CCC3)c1	mHTT CaM bind 81.7
O=[N+]([O-])c1cc2c(cc1C=Nc1ccc(Nc3ccccc3)cc1)OCO2	mHTT CaM bind 85.0
O=C(Cn1[nH]c2c(cnc3ccc(Cl)cc32)c1=O)Nc1ccc(F)cc1F	mHTT CaM bind 66.0
Nc1cc(Cl)c(Oc2cccc(Cl)c2Cl)cc1[N+](=O)[O-]	mHTT CaM bind 97.0
O=C(CC(=O)c1cccnc1)c1cccnc1	none (no result: mHTT CaM bind)
Cc1ccc(CN2CCCn3nc(C(=O)NC4CC4)cc3C2=O)cc1	none
Cc1ccc(NC(=O)COc2ccc(Br)cc2)cc1	Pf apPOL inh 80
CCc1noc(C2CCCCN2Cc2ccc(F)cc2)n1 (centres undefined)	none
CN(Cc1ccccc1)C(=O)c1cn(-c2ccc(Cl)cc2)c(=O)c2ccccc12	none
O=C(CSc1ncc(CO)n1Cc1ccc(F)cc1)N1CCCCC1	none
Cc1ccc(S(=O)(=O)N2CCc3ccccc32)cc1[N+](=O)[O-]	none
COc1ccc(Cl)cc1N1C(=O)CSC1c1cccc(F)c1 (centres undefined)	none
CC1=C(C(=O)Nc2ccccn2)C(c2ccc(F)cc2)C2=C(CCCC2=O)N1 (centres undefined)	none
O=C(CSc1nnc(-c2ccco2)c(-c2ccco2)n1)Nc1cnc2ccccc2c1	mHTT CaM bind 93.0
c1ccc(Cn2cnnc2C2CCCN(Cc3ccncc3)C2)cc1 (centres undefined)	none
Cc1cccc(C2=NN(c3ccc(Br)cc3)[C@@H](C(=O)N3CCOC3=O)[C@@H]2C)c1	none
CCN1CCN(C2CCC(C(C)(C)C)CC2)CC1 (centres undefined)	none
O=C(c1ccccc1)N1CCCCC1c1nncn1-c1ccccc1 (centres undefined)	none
COc1ccc2c(c1)sc(=NC(=O)c1ccc(S(=O)(=O)N3CCC(C)CC3)cc1)n2C	none
Cc1ccccc1CNC(=O)c1cc2n(n1)CCCN(Cc1cccc(F)c1)C2=O	none
COc1nn(C)cc1C(=O)Nc1nnc(-c2csc(C)n2)o1	mHTT CaM bind 58.3
CC1C2CCC3C4CC=C5CC(N(C)C)CCC5(C)C4CCC32CN1C (centres undefined)	none (no result: mHTT CaM bind)
CN1CCCc2cc(CCNS(=O)(=O)c3cccs3)ccc21	mHTT CaM bind 51
CC1=NN(c2ccccc2)C(=O)/C1=C/c1ccccc1	none
COc1ccc(C)cc1Nc1nc(C)cc(C)c1C(N)=O	none
O=C(/C=C/c1ccco1)Nc1c2c(nn1-c1ccc([N+](=O)[O-])cc1)CSC2	mHTT CaM bind 98
O=C(CN1C(=O)/C(=C/c2ccc(C(F)(F)F)cc2)Sc2ccccc21)NCCN1CCCC1	mHTT CaM bind 84
COc1ccc(C2CC(=O)Nc3n[nH]c(-c4ccc(Cl)cc4)c32)c(OC)c1 (centres undefined)	none
O=C1OCCN1C(=O)[C@H]1[C@H](c2ccc([N+](=O)[O-])cc2)C(c2cccc(Cl)c2)=NN1c1ccccc1	mHTT CaM bind 55.2
COc1cc(-c2nc3ccccn3c2N=Cc2ccccc2)ccc1O	none
Cc1cccc(C2=N[C@@H](Cc3ccccc3)CO2)c1	mHTT CaM bind 81.0
Cc1cc(OCC(=O)N2N=C3CCCCC3C2(O)C(F)(F)F)ccc1Cl (centres undefined)	mHTT CaM bind 80.0
CCc1onc(C)c1C1CCCN1Cc1ccc(N(CC)CC)cc1 (centres undefined)	mHTT CaM bind 67.4
O=C1CSC(c2cc3c(cc2[N+](=O)[O-])OCO3)N1c1ccccc1 (centres undefined)	none
CC(C)Cn1c(Br)nc2c1c(=O)[nH]c(=O)n2C	none
CCN(CC)CCn1c(-c2ccccc2)csc1=Nc1ccccc1	none
Cc1cc(C)c2nc(C)cc(Nc3ccc(OCc4ccccc4)cc3)c2c1	mHTT CaM bind 90
C#CCOc1c(Cl)cc(/C=C2\C(=O)ON=C2C)cc1OCC	none
CC(=O)Nc1nc(C)c(-c2csc(Nc3ccc([N+](=O)[O-])cc3)n2)s1	none
O=C(Nc1cccc(F)c1)N1CC2CCCN2c2ccccc21 (centres undefined)	none
O=C1/C(=C/c2cc(Br)ccc2O)Sc2ccccc21	none
CC1(C)CC(=O)C2=C(C1)NC1=C(C(=O)c3ccccc31)C2c1ccc(Br)cc1 (centres undefined)	mHTT CaM bind 60
Cc1n[nH]c(C)c1Sc1ccccc1N=Cc1ccc(C(=O)O)cc1	none
O=C(Cn1c(-c2nnco2)cc2ccccc21)NCc1ccco1	mHTT CaM bind 69.1
COc1cccc(C(=O)N2CCN(c3cc(Cl)ccc3C)CC2)c1OC	mHTT CaM bind 100
CC(=O)N(C)c1ccc(N=Cc2cc3c(cc2[N+](=O)[O-])OCO3)cc1	none

Source: PubChem
